# Source: PMC12136788
# Changes are numbered by the printed parent chain. The full ranking holds about 24,000 sequences; the median of “enrichment r” is about 0.99, and the highest 2% start at about 3.7. The list comes from a sample in which the highest values are over-represented; it also holds similar and randomly drawn sequences.
# T1: UNK ZnF1-3 (human, UniProt Q9C0B0 31-174)
# T1 sequence: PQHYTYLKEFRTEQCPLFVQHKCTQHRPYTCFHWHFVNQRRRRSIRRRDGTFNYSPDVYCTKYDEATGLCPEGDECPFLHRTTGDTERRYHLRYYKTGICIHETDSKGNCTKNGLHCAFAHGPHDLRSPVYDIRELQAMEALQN
# B1: chr4:17841332:17841333:+_ENSG00000109805_ENST00000514176|hu_hu|FALSE|FALSE (ssRNA)
# RNA: GGGAGUUCUACAGUCCGACGAUCCUUUUGUAUAGACUCGAAUUUCUGGCGAGCACGGACUUGUUAAGAUCUCAUUGCAAAUUUUCAUAGCCAAAUUGUCAUGUACUGUUAAGGCCUGAUAAUCUUGGGAAGUCUUGGCCUGAGCAACAGAGGAUUGAGCAUCA
# B2: chr17:56552419:56552420:-_ENSMUSG00000013236_ENSMUST00000086828|mus_mus|mus_mus_mus_hu_False|28_78 (ssRNA)
# RNA: GGGAGUUCUACAGUCCGACGAUCAAAAAAUACACUAUUUAAAAAAAAUGAAAUGUCAGAAAAAGAAGUUACACUGAGAGUUUUAAAAGAAAGCUGGAUUCUGGUCCUUGCCAAAAGUCCCCAGGCUGCAGAGCGGGGAGGAGCCAACAGAGGAUUGAGCAUCA
# B3: chr17:56552419:56552420:-_ENSMUSG00000013236_ENSMUST00000086828|mus_mus|mus_mus_mus_hu_False|28_98 (ssRNA)
# RNA: B2 RNA with U38A, U39A, G58C, A59G, A60G, A61G, A63U, G64A, A65C
# B4: chr17:56552419:56552420:-_ENSMUSG00000013236_ENSMUST00000086828|mus_mus|mus_mus_mus_hu_False|28_58 (ssRNA)
# RNA: B2 RNA with G58C, A59G, A60G, A61G, A63U, G64A, A65C, G77C, G79C, U81A
# B5: chr17:56552419:56552420:-_ENSMUSG00000013236_ENSMUST00000086828|mus_mus|mus_mus_mus_hu_False|28_48 (ssRNA)
# RNA: GGGAGUUCUACAGUCCGACGAUCAAAAAAUACACUAUUUAAAAAAAAUGAAAUGUCACGGGAUACAGUUACACUGAGAGUUUUAAAAAAAAAUAAGAUUCUGGUCCUUGCCAAAAGUCCCCAGGCUGCAGAGCGGGGAGGAGCCAACAGAGGAUUGAGCAUCA
# B6: chr7:149068622:149068623:-_ENSMUSG00000025139_ENSMUST00000001950|mus_hu|mus_mus_mus_hu_False|78_88 (ssRNA)
# RNA: GGGAGUUCUACAGUCCGACGAUCGUGAGGCCUCUGAGUGUGGCUUGUGCUCUGCAGUGUCUGCAGUUUGUUAAUAUCACGGAACAUACCAUCUAGAACGUUCCAGUCCCGCCUGACACCUUCAUUCCCAAUGGAGAAGAAAUCCAACAGAGGAUUGAGCAUCA
# B7: chr5:135101456:135101457:-_ENSMUSG00000040731_ENSMUST00000036125|mus_mus|motif|central (ssRNA)
# RNA: GGGAGUUCUACAGUCCGACGAUCACCCAAGAGUGCACCGUCAUAAGUCAGAGCCUCCUUCAGGGAAUCCACCUCAUCAAAUUCGGCAUAGCAGAACCCUUUAAAUUUGUCUGUGUCUUUGUCUCUGACUAGCCGCACACUCCGCAACAGAGGAUUGAGCAUCA
# B8: chrX:130830059:130830060:+_ENSMUSG00000033578_ENSMUST00000037687|mus_mus|FALSE|FALSE (ssRNA)
# RNA: GGGAGUUCUACAGUCCGACGAUCGGGCCAUGAUAGUUAUGGUUCGUGGGGAUGCCAUGGGGUCACCAAGGCAGGUCCCAACUAAUCCCUCUGCUUUGCGCAGCCCGGCUGUCAAGGCGCAGGCAGUUAGCACAGGGAGAGCUACAACAGAGGAUUGAGCAUCA
# B9: chr1:163117127:163117128:-_ENSG00000143248_ENST00000313961|hu_mus|FALSE|FALSE (ssRNA)
# RNA: GGGAGUUCUACAGUCCGACGAUCUGCUACAAAGGAUGUAACUCAACUCACAGGGCAACUUUUGGAAGCCUGACCAGAUGACUACUUGAUUAGCUCCUUAUAAAAUUCAGAGCGCACAAAGCGGGGCAGAGAAUCCUUCUCCAUCAACAGAGGAUUGAGCAUCA
# B10: 139258410_139258530_201_CDS_ENSG00000114115_ENST00000232219|human|control|control (ssRNA)
# RNA: GGGAGUUCUACAGUCCGACGAUCGCGGGACGGCUGGAGACUGCCGGGACAGCGGCUGCCGGUGCUACGCGGGUGGUGGGCGGCCCGGAAAUGAGCGCCCUCCGGGGACAGGGGGCUCUGCGGGGCGGCGACAGCUGGAUUCCCCAACAGAGGAUUGAGCAUCA
# B11: chr17:56552419:56552420:-_ENSMUSG00000013236_ENSMUST00000086828|mus_mus|mus_mus_mus_hu_False|18_28 (ssRNA)
# RNA: GGGAGUUCUACAGUCCGACGAUCAAAAAAUACACUAUUUAAAAAAAAUGAAAUGUCACGGGAUACAGUUACACUGAGAGUUUUAAAAGAAAGCUGGAUUCUGGUCCUUGCCAAAAGGCAGGCAGGGGCAGAGCGGGGAGGAGCCAACAGAGGAUUGAGCAUCA
# B12: chr17:56552419:56552420:-_ENSMUSG00000013236_ENSMUST00000086828|mus_mus|motif|central (ssRNA)
# RNA: GGGAGUUCUACAGUCCGACGAUCUUUGUUUUUUUCUUAAAAAAAAAAAAGAAAAAAAGAAAAAGAAAAAAAAUAUACACGGUUAAAAAAAAAUAAGAAAAAAAAUGUUGCCAAAAGGCAGGCAGGGGAGUGCGGAAGCAGAGGCAACAGAGGAUUGAGCAUCA
# B13: chr2:65539780:65539781:-_ENSG00000198369_ENST00000356388|hu_hu|motif|central (ssRNA)
# RNA: GGGAGUUCUACAGUCCGACGAUCUUUGCAAAACAACAAGCAAAAUUUCUUACUUCACUAGUAUCCUAUUCUAAUAUUGCGGAAUUUUUAGAAGUGGUGGCAACACAAUUUAAAAAAUGUUCUACUUUAGGGGUAAUGGGGAGGCAACAGAGGAUUGAGCAUCA
# B14: chr17:56552419:56552420:-_ENSMUSG00000013236_ENSMUST00000086828|mus_mus|FALSE|FALSE (ssRNA)
# RNA: B12 RNA with G80U, G81A
# B15: chr7:54825262:54825263:-_ENSG00000132432_ENST00000352861|hu_hu|hu_hu_hu_mus_False|48_98 (ssRNA)
# RNA: GGGAGUUCUACAGUCCGACGAUCCUGCCGGCUGGGCACAAACUGCAGCAUUACCUGAUCCAUGUUUGUUGGAUGGCGGAUUGAGAGUGCCAGGGACCGUAGCUCAGGAGAGAACCGAGCCCAACGGAACCGGAAGCUGGCAACCAACAGAGGAUUGAGCAUCA
# B16: chr1:34870196:34870197:-_ENSMUSG00000037503_ENSMUST00000047534|mus_hu|motif|central (ssRNA)
# RNA: GGGAGUUCUACAGUCCGACGAUCAUCUGAGCUCAUCUCAUCAGAUUGCAUAAAAAAUUAAAAUAGUAUCAAUUGACACCGGACUGAACUGGCUCAGGAUGGAAAUUCCAUUCCUUGGCAUGGAUACGUAAGUUCAAUGCAGAGCAACAGAGGAUUGAGCAUCA
# B17: chr3:148802587:148802588:-_ENSG00000071794_ENST00000310053|hu_mus|hu_hu_hu_mus_False|28_38 (ssRNA)
# RNA: GGGAGUUCUACAGUCCGACGAUCUCCAACAACUUGUCCUCUCAUAGUUCCAAAUAAAACCAAAUCUUGCUCUUCAUCACUCGUUAGGAAGUCAUCUGGAGGGAUAACAUCUUGGAAUUCAAAAUGUGGCAAGAAAGUUGAGUACAACAGAGGAUUGAGCAUCA
# B18: chr3:95023916:95023917:-_ENSMUSG00000053192_ENSMUST00000065482|mus_mus|motif|central (ssRNA)
# RNA: GGGAGUUCUACAGUCCGACGAUCUAAAUAAAUAAAUAAAUAAAUAUAGAUAGAUAAAUAAGUACGUACAUACAUACAAACCGGCAAUUCAAUUGGCAGAUUCAUCAGCACCACCAGCACAAUAGAGGGAAGAGAACAAGAUUACAACAGAGGAUUGAGCAUCA
# B19: chr17:64801638:64801639:+_ENSG00000154229_ENST00000413366|hu_mus|hu_hu_hu_mus_False|78_78 (ssRNA)
# RNA: GGGAGUUCUACAGUCCGACGAUCUAUAUAUAUAUAUACAUAUGUACACAUAUAUAGUAAGAGCCUAGUUAAACGUGUAAAGUAGCCAUUCAUUUUUAAAAUUACAUCUACAUUAAAAAAUUAAUAUAUCUGAUAGAGUGCCAGCAACAGAGGAUUGAGCAUCA
# B20: chr3:95023916:95023917:-_ENSMUSG00000053192_ENSMUST00000065482|mus_mus|FALSE|FALSE (ssRNA)
# RNA: B18 RNA with G82U, G83A
# B21: 17587070_17598549_148_CDS_ENSMUSG00000015733_ENSMUST00000015877|mouse|control|control (ssRNA)
# RNA: GGGAGUUCUACAGUCCGACGAUCGUGAAUGAUGAAUUUUGCUGCUAUACGAACCUUCUCCUCAUCGGACAACUGCUCCUCCAGAUCCGCCAUCUUCCUUCUGGCGACAGACCGUGGCGCUGGUGGCAGCAGCGGCCACCUGACCAACAGAGGAUUGAGCAUCA
# B22: 33058320_33060047_1444_CDS_ENSG00000170266_ENST00000307363|human|control|control (ssRNA)
# RNA: GGGAGUUCUACAGUCCGACGAUCUCCCUGGGGGAUCCCAUCCACAGCAACAUAUGCUCGAUCGUGGACUCCAUUGAGGGGUGAAGAGAGAGGUGCUGGGUUGCUGCAAUCUUGAGGAAGUGUUGUCCGGUACAGCACAAACCCCAACAGAGGAUUGAGCAUCA
# Target: T1, UNK ZnF1-3
# Test: nsRBNS (natural sequence RNA bind-n-seq); RBNS binding buffer (assumed for nsRBNS): 25 mM Tris pH 7.5, 150 mM KCl, 3 mM MgCl2, 0.01% Triton X-100, 500 ug/ml BSA, 20 U/ml SUPERase-In, 4 C; UNK is unkempt and MSI1 is Musashi-1; names of the RNAs are library labels; protein concentration not given here; high values mean tight binding
row,Binder,binding signal [enrichment R]
1,B1,0.957
2,B2,3.64
3,B3,6.54
4,B4,4.14
5,B5,6.32
6,B6,0.733
7,B7,0.437
8,B8,0.967
9,B9,1.14
10,B10,1.1
11,B11,3.67
12,B12,15.8
13,B13,3.44
14,B14,19.2
15,B15,1.44
16,B16,1.43
17,B17,1.19
18,B18,19.9
19,B19,1.53
20,B20,7.35
21,B21,0.822
22,B22,0.932
